This is an account of results in PubChem BioAssay (NCI).

Among the test systems are NCI-H23 lung; NCI-H226 lung; NCI-H322M lung; HOP-62 NSCLC; NCI-H460 lung; HOP-92 NSCLC; NCI-H522 lung; A549/ATCC NSCLC; 786-0 renal; COLO 205 colon.
Assay in all cases: NCI-60 one-dose screen, 48 h (100 = growth as untreated, 0 = no growth, -100 = all killed)
Holding throughout (conditions): 10 µM

About 83,000 compounds went through this panel and 20% of them were active in at least one assay; those are over-represented in the sample as a whole.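 Growth was measured after 48 h exposure to one concentration of compound in 96-well plates. Values under 10 count as active.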 Values without a mark were called inactive. The source made the active and inactive calls.

With `CCCCCCCCCCSC(=N)N` (tested in a mixture with another compound), the growth with NCI-H23 lung was 80%; with NCI-H226 lung, 94.2%; with NCI-H322M lung it was 105%; with HOP-62 NSCLC, 77.3%; with NCI-H460 lung, 52.5%; with HOP-92 NSCLC, 41.8%. The growth was 53.7% with NCI-H522 lung, 75.3% with A549/ATCC NSCLC, 52.4% in the assay with 786-0 renal and -59.2% (active) with COLO 205 colon.
For the compound `COc1ccc2oc(=O)cc(C(c3ccc[nH]3)c3ccc[nH]3)c2c1`, the growth was 26% with NCI-H23 lung; 7.92% (active) in the assay on NCI-H226 lung; 27.7% in the assay on NCI-H322M lung; 4.73% (active) in the assay on HOP-62 NSCLC; 4.57% (active) in the assay on NCI-H460 lung; 32.6% with HOP-92 NSCLC. Besides, the growth with NCI-H522 lung was -23.1% (active); in the assay on A549/ATCC NSCLC it was -7.88% (active); with 786-0 renal, 17.2%; with COLO 205 colon, -71.5% (active).
`COc1ccc(-c2ccc(-c3ccc(C(=N)N)c(F)c3)s2)cc1`: the growth is -81.9% (active) in the assay with NCI-H23 lung; -41% (active) in the assay with NCI-H226 lung; -91.5% (active) in the assay on NCI-H322M lung; -75.7% (active) in the assay with HOP-62 NSCLC; -84.2% (active) in the assay on NCI-H460 lung; -87.8% (active) with HOP-92 NSCLC. Also, the growth in the assay on NCI-H522 lung was -76.5% (active); with A549/ATCC NSCLC, -81.9% (active); in the assay with 786-0 renal, -82.5% (active); with COLO 205 colon, -71.1% (active).
In the case of `COc1cc(C2C=C(c3ccc(Cl)c(Cl)c3)N=C3SC(C)=CN32)cc(OC)c1OC` (stereo not given), the growth in the assay on NCI-H23 lung was 79.5%; in the assay with NCI-H226 lung it was 50.5%; in the assay with NCI-H322M lung, 81.8%; with HOP-62 NSCLC, 91.1%; with NCI-H460 lung, 77.5%; with HOP-92 NSCLC, 81.9%. For the same compound, the growth was 57.2% in the assay on NCI-H522 lung, 83.8% with A549/ATCC NSCLC, 85.6% with 786-0 renal and 81.3% with COLO 205 colon.
As for `O=C(O)CNS(=O)(=O)c1ccc(OCCOc2ccc(S(=O)(=O)NCC(=O)O)cc2)cc1`, the growth in the assay on NCI-H23 lung is 95.9%; with NCI-H226 lung, 100%; with NCI-H322M lung, 97.4%; in the assay on HOP-62 NSCLC it was 92.8%; with NCI-H460 lung it was 109%; in the assay on HOP-92 NSCLC it was 104%. The growth was 88.9% in the assay with NCI-H522 lung, 104% in the assay with A549/ATCC NSCLC, 104% in the assay on 786-0 renal and 99.8% in the assay on COLO 205 colon.
As for `COc1cc(/C=C2\C(=O)Nc3cc(C)c(O)cc32)cc(OC)c1OC`, the growth in the assay on NCI-H23 lung is 65.2%; in the assay on NCI-H226 lung it was 79.8%; in the assay with NCI-H322M lung, 80%; with HOP-62 NSCLC it was 85.7%; in the assay on NCI-H460 lung it was 40%; with HOP-92 NSCLC it was 63.6%. In addition, the growth in the assay on NCI-H522 lung is 41.6%; in the assay on A549/ATCC NSCLC, 50.1%; with 786-0 renal, 70.1%; with COLO 205 colon, 69.1%.
Take `C=CCOc1ccc2c(c1)CC[C@@H]1[C@@H]2CC[C@]2(C)C(=O)/C(=N/O)C[C@@H]12`: the growth in the assay on NCI-H23 lung was 60.1%; in the assay with NCI-H226 lung, 76.2%; with NCI-H322M lung, 50.9%; with HOP-62 NSCLC, 56.7%; with NCI-H460 lung, 64%; in the assay with HOP-92 NSCLC it was -5.15% (active). Moreover, the growth in the assay with NCI-H522 lung is 44.5%; with A549/ATCC NSCLC it was 58.5%; with 786-0 renal it was 47.3%; in the assay on COLO 205 colon it was 40.8%.
As for `CC(C)=C1CCC(C)C/C1=N\N=C(N)N` (stereo not given), the growth with NCI-H23 lung is 105%; with NCI-H226 lung, 97.9%; with NCI-H322M lung it was 97.1%; with HOP-62 NSCLC, 101%; with NCI-H460 lung it was 102%; in the assay on HOP-92 NSCLC, 85.8%. In addition, the growth is 90.8% in the assay with NCI-H522 lung, 91.8% with A549/ATCC NSCLC, 93.3% in the assay on 786-0 renal and 108% in the assay on COLO 205 colon.
`Cc1c(C(=O)N[C@H](CO)Cc2ccccc2)[nH]c2ccc(Cl)cc2c1=O`: the growth is 101% in the assay on NCI-H23 lung; 120% in the assay on NCI-H226 lung; 108% in the assay with NCI-H322M lung; 100% with HOP-62 NSCLC; 106% in the assay on NCI-H460 lung; 94.7% in the assay with HOP-92 NSCLC. The growth in the assay with NCI-H522 lung was 83.8%; in the assay on A549/ATCC NSCLC, 87.1%; with 786-0 renal, 96.4%; with COLO 205 colon, 104%.
Turning to `C=C1C(=O)O[C@H]2[C@H]1CC/C(COC(=O)OCCCCCOC(=O)OC/C1=C/CC[C@@]3(C)O[C@H]3[C@H]3OC(=O)C(=C)[C@@H]3CC1)=C\CC[C@@]1(C)O[C@@H]21`, the growth in the assay with NCI-H23 lung was -37.5% (active); with NCI-H226 lung, -33% (active); in the assay on NCI-H322M lung, 50.9%; in the assay on HOP-62 NSCLC it was 9.65% (active); in the assay on NCI-H460 lung, -19.9% (active); in the assay with HOP-92 NSCLC it was -49.6% (active). The growth in the assay on NCI-H522 lung was -66.2% (active); in the assay with A549/ATCC NSCLC, 44.3%; with 786-0 renal it was -63.8% (active); with COLO 205 colon, -85% (active).
Turning to `CCOC(=O)/C(C#N)=C(/C)C1CC1`, the growth in the assay with NCI-H23 lung was 109%; in the assay on NCI-H226 lung, 95.7%; with NCI-H322M lung it was 112%; with HOP-62 NSCLC, 98.5%; with NCI-H460 lung, 104%; in the assay on HOP-92 NSCLC, 86%. For the same compound, the growth was 110% in the assay with NCI-H522 lung, 99.7% in the assay with A549/ATCC NSCLC, 103% in the assay on 786-0 renal and 108% in the assay with COLO 205 colon.
`Cc1noc(C)c1-c1ccc2nc(NC(=O)[C@H]3CCN(C#N)C3)cn2c1`: the growth in the assay on NCI-H23 lung was 76.1%; in the assay with NCI-H226 lung, 91.1%; in the assay on NCI-H322M lung, 99.3%; in the assay on HOP-62 NSCLC, 92.8%; in the assay on NCI-H460 lung, 98.7%; with HOP-92 NSCLC, 67.3%. Also, the growth is 25.2% with NCI-H522 lung, 94.6% in the assay with A549/ATCC NSCLC, 78.6% in the assay with 786-0 renal and 82.6% in the assay with COLO 205 colon.
For `COc1ccc(-c2cc(/C=C/C(=O)c3ccc(N)cc3)[nH]n2)cc1OC`, the growth in the assay with NCI-H23 lung was 51.6%; in the assay with NCI-H226 lung, 82.3%; with NCI-H322M lung, 38.3%; in the assay with HOP-62 NSCLC, 55.4%; with NCI-H460 lung, 3.19% (active); in the assay on HOP-92 NSCLC it was 33.5%. Further, the growth in the assay on NCI-H522 lung was 24.7%; in the assay on A549/ATCC NSCLC, 32%; in the assay with 786-0 renal it was 42.6%; in the assay with COLO 205 colon it was 27.1%.
